Whole data set: some 1,400 sequences, median “thermal melting temperature (Tm) of peptide-HLA complex” near 60, cut for the lowest 2% near 45. The sample as a whole holds a higher share of the lowest values than the screen did.
target: HLA-B*07:02; assay: thermal melting temperature (Tm) of peptide-HLA complex; higher = more thermostable pHLA complex; conditions: C1R-B*07:02
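Further: lysates heated 10 min at 37–73 °C, complexes pulled down with pan-HLA I antibody, peptide signal by DIA-MS relative to 37 °C, Tm where half the complex is unfolded.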

| Sequence | thermal melting temperature [°C] |
| --- | --- |
| IPKLPAVSF | 63.1 |
| LPHAVSSLL | 62.4 |
| NPRNFSDNQL | 53 |
| RPAQVSQPF | 60.2 |
| SPGPSRPGL | 56.1 |
| GVRPFGVSL | 57.4 |
| LPQPVPLSV | 62.6 |
| QPNLKLLAM | 62.9 |
| LPRTPSYSI | 62.1 |
| SPASRSISLL | 57.1 |
| YPNERFELL | 63.1 |
| LPRPWSVPPL | 60 |
| MPARWLTHL | 55 |
| SPLVSRLTLY | 41.1 |
| MPSASRVILL | 62.7 |
| LPRKPSVPW | 59.5 |
| RPISVIGGVSL | 62.3 |
| KPYQGNPTF | 57.5 |
| SPHPGLLL | 61 |

| Sequence | thermal melting temperature [°C] |
| --- | --- |
| RPVLWVGV | 60.8 |
| HPRKGFPGSL | 45 |
| APGPPGRSML | 60 |
| IPFSNPRVL | 61.4 |
| APRSVAVSSI | 59.4 |
| HPISNNNSL | 41.6 |
| HPISSEELLSL | 58.6 |
| MPKVKTIEL | 56.4 |
| APRPDRLVNRL | 57.3 |
| KPHIGLTEL | 60.7 |
| HPAGPRTVF | 59.1 |
| RPDYRNITF | 61.7 |
| RPHAFQVIL | 60.2 |
| SPAEPSVYATL | 62.8 |
| RPGWLTVSL | 59.2 |
| VPQVKASAL | 59 |
| APKPGGLSL | 61.7 |
| KPQTKLLIL | 60.8 |
| FIRNRTLQL | 61.5 |

| Sequence | thermal melting temperature [°C] |
| --- | --- |
| LPKDQGITL | 61.7 |
| LPSKEHVDVI | 44.8 |
| QPIPFPKEAL | 60.7 |
| APAPRPSL | 58.1 |
| RPFFPLTATL | 49.6 |
| HPAAFPLPV | 57.7 |
| LPQLPLAAL | 59 |
| SPVLRNFTF | 41.7 |
| NPMVTGTSV | 56.3 |
| KVRGISEVL | 60.5 |
| IPRPDGIEW | 58.4 |
| RPAVIGDVL | 59.3 |
| FPHLREEIL | 51.6 |
| RPRPGNILLQL | 55.6 |
| RPKALTQVL | 61 |
| APRTVALTAL | 62.9 |
| SPRGAGYLF | 63 |
| QPVAGRPSL | 55.8 |

— the supplement of paper PMC7726561
